According to article PMC11024108:

What was measured:
[1] = biological target: AP-2 complex subunit beta (UniProt P63010); experiment: cross-link between two proteins; cross-linking mass spectrometry
[2] = biological target: AP-1 complex subunit beta-1 (UniProt Q10567); experiment: cross-link between two proteins; co-fractionation; cross-linking mass spectrometry
[3] = biological target: AP-2 complex subunit beta (UniProt Q9DBG3); experiment: cross-link between two proteins; cross-linking mass spectrometry
Chain of AP-2 complex subunit beta (UniProt Q9DBG3) (Q9DBG3 whole entry, one chain of several): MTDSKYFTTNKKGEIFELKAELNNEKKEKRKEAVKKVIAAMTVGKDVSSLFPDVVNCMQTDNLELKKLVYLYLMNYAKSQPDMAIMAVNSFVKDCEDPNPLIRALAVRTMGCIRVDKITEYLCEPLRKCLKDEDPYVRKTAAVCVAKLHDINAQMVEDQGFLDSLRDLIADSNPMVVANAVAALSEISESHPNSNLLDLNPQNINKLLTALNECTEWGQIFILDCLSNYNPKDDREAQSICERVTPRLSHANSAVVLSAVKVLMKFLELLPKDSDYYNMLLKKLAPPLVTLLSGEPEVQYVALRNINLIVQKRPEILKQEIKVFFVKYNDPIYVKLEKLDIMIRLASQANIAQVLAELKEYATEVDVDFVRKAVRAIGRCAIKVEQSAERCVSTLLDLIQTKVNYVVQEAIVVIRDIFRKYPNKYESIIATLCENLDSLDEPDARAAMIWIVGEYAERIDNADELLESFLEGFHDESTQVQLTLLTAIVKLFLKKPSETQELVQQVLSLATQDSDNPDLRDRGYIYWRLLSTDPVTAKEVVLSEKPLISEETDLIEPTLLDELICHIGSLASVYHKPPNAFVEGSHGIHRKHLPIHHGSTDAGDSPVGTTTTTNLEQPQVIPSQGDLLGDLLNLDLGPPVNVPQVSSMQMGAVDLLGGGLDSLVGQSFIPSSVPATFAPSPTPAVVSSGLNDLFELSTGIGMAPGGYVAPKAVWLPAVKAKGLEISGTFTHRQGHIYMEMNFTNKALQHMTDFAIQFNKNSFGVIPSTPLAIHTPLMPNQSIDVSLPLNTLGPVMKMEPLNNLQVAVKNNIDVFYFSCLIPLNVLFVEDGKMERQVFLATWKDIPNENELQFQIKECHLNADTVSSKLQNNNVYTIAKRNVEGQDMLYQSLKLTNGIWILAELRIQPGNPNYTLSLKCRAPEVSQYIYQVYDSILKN

[4] = biological target: Actin, alpha cardiac muscle 1 (UniProt P68033); experiment: as above
Coronin-2B = biological target: T1, Coronin-2B (UniProt Q8BH44); experiment: as above
T1 sequence: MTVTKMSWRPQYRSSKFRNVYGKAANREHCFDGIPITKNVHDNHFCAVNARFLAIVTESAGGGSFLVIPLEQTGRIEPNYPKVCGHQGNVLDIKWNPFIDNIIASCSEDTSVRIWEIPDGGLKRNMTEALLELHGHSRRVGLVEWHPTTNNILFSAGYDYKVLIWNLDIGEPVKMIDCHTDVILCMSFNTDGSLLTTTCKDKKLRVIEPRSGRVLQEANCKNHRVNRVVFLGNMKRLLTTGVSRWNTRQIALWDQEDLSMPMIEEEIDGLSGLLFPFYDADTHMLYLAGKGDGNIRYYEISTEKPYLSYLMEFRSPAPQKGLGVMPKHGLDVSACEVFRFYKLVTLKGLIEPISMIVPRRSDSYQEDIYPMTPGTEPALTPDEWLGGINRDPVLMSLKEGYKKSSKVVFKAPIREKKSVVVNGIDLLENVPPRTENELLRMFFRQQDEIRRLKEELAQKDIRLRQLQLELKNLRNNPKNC

Myosin-10 = Myosin-10 (UniProt Q61879); experiment: as above
[5] = biological target: T2, Phosphatase and actin regulator 1 (UniProt Q2M3X8); experiment: as above
T2 sequence: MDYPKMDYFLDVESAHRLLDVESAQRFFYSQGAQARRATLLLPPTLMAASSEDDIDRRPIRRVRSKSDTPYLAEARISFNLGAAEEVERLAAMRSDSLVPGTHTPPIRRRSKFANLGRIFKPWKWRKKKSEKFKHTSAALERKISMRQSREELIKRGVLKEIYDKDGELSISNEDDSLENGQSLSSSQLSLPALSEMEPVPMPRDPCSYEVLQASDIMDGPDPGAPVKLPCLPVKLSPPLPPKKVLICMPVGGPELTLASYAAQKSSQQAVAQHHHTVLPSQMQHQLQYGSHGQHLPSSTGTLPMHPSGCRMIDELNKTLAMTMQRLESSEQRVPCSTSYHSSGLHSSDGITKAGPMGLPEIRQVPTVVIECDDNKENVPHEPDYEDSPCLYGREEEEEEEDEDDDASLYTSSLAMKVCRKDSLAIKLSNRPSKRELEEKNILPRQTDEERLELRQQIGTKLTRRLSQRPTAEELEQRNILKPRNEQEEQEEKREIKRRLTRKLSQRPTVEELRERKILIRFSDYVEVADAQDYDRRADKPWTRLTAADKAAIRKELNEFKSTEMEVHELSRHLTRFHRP

Synaptopodin = biological target: T3, Synaptopodin (UniProt Q8CC35); experiment: as above
T3 sequence: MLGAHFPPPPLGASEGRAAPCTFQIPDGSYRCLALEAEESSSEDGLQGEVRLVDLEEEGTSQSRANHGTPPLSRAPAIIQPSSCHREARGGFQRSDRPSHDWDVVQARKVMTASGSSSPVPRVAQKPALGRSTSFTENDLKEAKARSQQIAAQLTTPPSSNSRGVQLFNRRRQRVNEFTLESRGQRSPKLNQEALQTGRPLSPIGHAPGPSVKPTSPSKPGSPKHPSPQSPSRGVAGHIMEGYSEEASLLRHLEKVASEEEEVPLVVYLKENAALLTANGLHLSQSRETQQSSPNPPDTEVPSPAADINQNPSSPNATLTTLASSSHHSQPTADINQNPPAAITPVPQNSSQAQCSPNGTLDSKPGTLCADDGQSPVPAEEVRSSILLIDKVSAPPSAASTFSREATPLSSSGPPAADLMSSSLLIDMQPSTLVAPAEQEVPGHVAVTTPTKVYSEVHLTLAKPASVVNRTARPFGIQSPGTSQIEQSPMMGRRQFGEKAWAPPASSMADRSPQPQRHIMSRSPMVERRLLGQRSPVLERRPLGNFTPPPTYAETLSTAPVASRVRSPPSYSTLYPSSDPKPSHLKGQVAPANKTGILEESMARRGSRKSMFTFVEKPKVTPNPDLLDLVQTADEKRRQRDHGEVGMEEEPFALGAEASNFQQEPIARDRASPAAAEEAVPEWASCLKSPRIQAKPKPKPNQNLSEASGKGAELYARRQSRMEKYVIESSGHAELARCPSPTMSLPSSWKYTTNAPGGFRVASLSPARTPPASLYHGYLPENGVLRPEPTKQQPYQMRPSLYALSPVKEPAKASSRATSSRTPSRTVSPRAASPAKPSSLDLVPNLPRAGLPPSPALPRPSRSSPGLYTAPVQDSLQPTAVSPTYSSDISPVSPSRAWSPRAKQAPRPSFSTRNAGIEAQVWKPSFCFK

Tropomodulin-2 = biological target: T4, Tropomodulin-2 (UniProt Q9JKK7); experiment: as above
T4 sequence: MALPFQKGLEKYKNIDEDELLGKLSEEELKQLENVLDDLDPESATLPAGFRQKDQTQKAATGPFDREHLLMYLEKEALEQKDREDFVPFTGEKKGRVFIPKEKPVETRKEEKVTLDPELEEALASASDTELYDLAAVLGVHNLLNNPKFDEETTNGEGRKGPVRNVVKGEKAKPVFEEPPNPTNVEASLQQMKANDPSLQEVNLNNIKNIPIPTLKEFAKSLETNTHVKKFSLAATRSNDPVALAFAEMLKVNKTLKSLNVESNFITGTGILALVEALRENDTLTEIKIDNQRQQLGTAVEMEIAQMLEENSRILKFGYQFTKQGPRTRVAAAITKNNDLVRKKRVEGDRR

Twinfilin-1 = Twinfilin-1 (UniProt Q91YR1); experiment: as above
Twinfilin-2 = biological target: T5, Twinfilin-2 (UniProt Q9Z0P5); experiment: as above
T5 sequence: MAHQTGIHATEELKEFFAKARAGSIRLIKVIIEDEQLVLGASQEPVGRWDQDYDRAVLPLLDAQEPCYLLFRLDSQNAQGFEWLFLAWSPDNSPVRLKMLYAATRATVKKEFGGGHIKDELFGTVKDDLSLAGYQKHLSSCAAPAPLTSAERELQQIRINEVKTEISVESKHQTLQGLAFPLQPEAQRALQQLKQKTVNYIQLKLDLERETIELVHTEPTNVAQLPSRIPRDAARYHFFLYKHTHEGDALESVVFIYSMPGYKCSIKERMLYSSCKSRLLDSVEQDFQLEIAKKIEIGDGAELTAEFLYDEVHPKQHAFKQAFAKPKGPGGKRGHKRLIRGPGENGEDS

Unconventional myosin-Va = Unconventional myosin-Va (UniProt Q99104); experiment: as above
Actin, cytoplasmic 2 = Actin, cytoplasmic 2 (UniProt P63261); experiment: as above
Epsin-1 = Epsin-1 (UniProt Q9Y6I3); experiment: as above
[6] = biological target: Ubiquitin-like protein NEDD8 (UniProt Q15843); experiment: as above
[7] = biological target: Actin-related protein 2/3 complex subunit 3 (UniProt Q9JM76); experiment: as above
[8] = biological target: Actin-related protein 2/3 complex subunit 5 (UniProt Q9CPW4); experiment: as above
[9] = biological target: Actin-related protein 2/3 complex subunit 5-like protein (UniProt Q9D898); experiment: as above
Beta-synuclein = Beta-synuclein (UniProt Q91ZZ3); experiment: as above
[10] = biological target: Dihydropyrimidinase-related protein 1 (UniProt P97427); experiment: as above
[11] = biological target: Dihydropyrimidinase-related protein 3 (UniProt Q62188); experiment: as above
Histone H1.2 = Histone H1.2 (UniProt P16403); experiment: as above
Chain of Histone H1.2 (P16403 whole entry): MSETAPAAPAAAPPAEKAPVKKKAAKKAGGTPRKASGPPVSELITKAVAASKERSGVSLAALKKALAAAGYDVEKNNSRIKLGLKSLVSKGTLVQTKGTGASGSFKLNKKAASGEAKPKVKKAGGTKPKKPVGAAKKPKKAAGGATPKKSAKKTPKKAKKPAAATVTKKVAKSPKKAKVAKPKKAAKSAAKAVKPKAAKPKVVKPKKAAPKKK

[12] = biological target: Large ribosomal subunit protein eL20 (UniProt Q02543); experiment: as above
[13] = biological target: T6, Serine/arginine-rich splicing factor 7 (UniProt Q16629); experiment: as above
T6 sequence: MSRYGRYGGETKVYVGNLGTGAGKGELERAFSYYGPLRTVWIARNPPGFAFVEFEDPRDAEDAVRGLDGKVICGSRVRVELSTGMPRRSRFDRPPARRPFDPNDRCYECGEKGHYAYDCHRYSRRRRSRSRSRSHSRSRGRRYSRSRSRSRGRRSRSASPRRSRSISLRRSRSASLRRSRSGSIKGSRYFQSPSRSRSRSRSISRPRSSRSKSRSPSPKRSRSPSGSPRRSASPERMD

[14] = biological target: Small ribosomal subunit protein eS8 (UniProt P62241); experiment: as above
Histone H2A type 1-J = Histone H2A type 1-J (UniProt Q99878); experiment: as above
Histone H4 = Histone H4 (UniProt P62805); experiment: as above
[15] = biological target: L-lactate dehydrogenase B chain (UniProt P16125); experiment: as above
[16] = biological target: Large ribosomal subunit protein bL17m (UniProt Q9NRX2); experiment: as above
[17] = biological target: Large ribosomal subunit protein eL24 (UniProt P83731); experiment: as above
[18] = biological target: Large ribosomal subunit protein eL24 (UniProt Q8BP67); experiment: as above

Chain of AP-2 complex subunit sigma, P53680 (P53680 whole entry, one chain of several): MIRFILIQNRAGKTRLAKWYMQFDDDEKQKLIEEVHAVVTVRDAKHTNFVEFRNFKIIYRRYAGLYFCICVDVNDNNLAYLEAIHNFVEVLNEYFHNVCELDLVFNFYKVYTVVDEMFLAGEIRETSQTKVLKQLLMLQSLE
Chain of AP-1 complex subunit beta-1 (Q10567 whole entry, one chain of several): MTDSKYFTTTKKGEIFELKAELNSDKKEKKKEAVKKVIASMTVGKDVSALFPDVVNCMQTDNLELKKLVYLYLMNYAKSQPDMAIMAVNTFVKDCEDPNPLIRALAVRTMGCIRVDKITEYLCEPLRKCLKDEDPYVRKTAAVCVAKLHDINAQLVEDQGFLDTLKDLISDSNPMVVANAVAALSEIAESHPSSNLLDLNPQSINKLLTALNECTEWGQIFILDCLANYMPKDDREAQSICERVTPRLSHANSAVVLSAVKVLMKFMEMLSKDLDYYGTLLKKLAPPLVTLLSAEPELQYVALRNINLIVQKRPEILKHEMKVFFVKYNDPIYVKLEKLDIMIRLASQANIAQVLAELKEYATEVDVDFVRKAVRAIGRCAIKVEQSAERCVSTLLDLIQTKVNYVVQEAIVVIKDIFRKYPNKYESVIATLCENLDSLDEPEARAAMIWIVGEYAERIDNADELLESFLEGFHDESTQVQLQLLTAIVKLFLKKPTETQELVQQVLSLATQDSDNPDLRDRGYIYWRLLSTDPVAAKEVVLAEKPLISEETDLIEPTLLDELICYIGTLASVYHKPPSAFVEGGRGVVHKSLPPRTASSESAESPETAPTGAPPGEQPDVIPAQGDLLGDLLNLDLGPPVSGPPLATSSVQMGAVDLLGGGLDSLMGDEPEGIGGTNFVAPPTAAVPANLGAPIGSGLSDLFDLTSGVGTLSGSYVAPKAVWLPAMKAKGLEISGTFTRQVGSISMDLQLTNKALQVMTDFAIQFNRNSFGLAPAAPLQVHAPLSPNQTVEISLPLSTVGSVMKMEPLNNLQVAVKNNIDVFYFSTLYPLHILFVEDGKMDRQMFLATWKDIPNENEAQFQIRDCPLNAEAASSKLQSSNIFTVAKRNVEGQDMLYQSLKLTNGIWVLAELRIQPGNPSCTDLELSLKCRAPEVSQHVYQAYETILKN
Chain of AP-2 complex subunit beta (UniProt P63010) (P63010 whole entry, one chain of several): as the sequence (Q9DBG3 whole entry, one chain of several) above, with T612A counted along it
Chain of AP-2 complex subunit sigma, P62743 (P62743 whole entry, one chain of several): as the sequence (P53680 whole entry, one chain of several) above

AP-2 complex subunit sigma, P53680
listed as a hit [1]: yes
listed as a hit [2]: yes

AP-2 complex subunit sigma, P62743
listed as a hit [3]: yes

Actin, cytoplasmic 1, P60710
listed as a hit [4]: yes
listed as a hit (Coronin-2B): yes
listed as a hit (Myosin-10): yes
listed as a hit [5]: yes
listed as a hit (Synaptopodin): yes
listed as a hit (Tropomodulin-2): yes
listed as a hit (Twinfilin-1): yes
listed as a hit (Twinfilin-2): yes
listed as a hit (Unconventional myosin-Va): yes

Ubiquitin-ribosomal protein eS31 fusion protein, P62979
listed as a hit (Actin, cytoplasmic 2): yes
listed as a hit (Epsin-1): yes
listed as a hit [6]: yes

Actin-related protein 2, P61161
listed as a hit [7]: yes

Actin-related protein 2/3 complex subunit 4, P59999
listed as a hit [8]: yes
listed as a hit [9]: yes

Alpha-synuclein, O55042
listed as a hit (Beta-synuclein): yes

Dihydropyrimidinase-related protein 2, O08553
listed as a hit [10]: yes
listed as a hit [11]: yes

Histone H1.4, P10412
listed as a hit (Histone H1.2): yes
listed as a hit [12]: yes
listed as a hit [13]: yes
listed as a hit [14]: yes

Large ribosomal subunit protein uL14, P62829
listed as a hit (Histone H2A type 1-J): yes

Histone H2A type 1-C, Q93077
listed as a hit (Histone H2A type 1-J): yes

Histone H2B type F-S, P57053
listed as a hit (Histone H4): yes

L-lactate dehydrogenase A chain, P06151
listed as a hit [15]: yes

Large ribosomal subunit protein bL32m, Q9BYC8
listed as a hit [16]: yes

Large ribosomal subunit protein uL3, P39023
listed as a hit [17]: yes

Small ribosomal subunit protein eS6, P62754
listed as a hit [18]: yes
